Test results from PubChem BioAssay AID1159580 (chemical genetic matrix, 2015).
In all, about 5,500 compounds went through this assay and about 2,000 (36%) were called active. Inconclusive results (about 18%) are left out. No stated cut-off is given here; in the data, active means normalized growth mostly below about 0.91 (no sharp cut-off); inconclusive means no clear call, values can overlap the other calls; inactive means mostly above about 0.92. The list shows a part of the results.

Assay: chemical genetic growth profiling, strain panel (AID 1159580);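 further: tested at 20 µM; growth read once vehicle control cultures reached saturation at 30 °C; 1 = growth at the plate median or of vehicle wells; lower values mean less growth of the strain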
Details: growth OD
[1] = S. cerevisiae deletion strains, locus YHR030C, strain SLT2, active compounds read low
[2] = S. cerevisiae deletion strains, locus YHR079C, strain IRE1, active compounds read low
[3] = S. cerevisiae deletion strains, locus YJL095W, strain BCK1, active compounds read low
[4] = S. cerevisiae deletion strains, locus YJR066W, strain TOR1, active compounds read low
[5] = S. cerevisiae deletion strains, locus YLR113W, strain HOG1, active compounds read low
[6] = S. cerevisiae deletion strains, locus YNL183C, strain NPR1, active compounds read low
[7] = S. cerevisiae deletion strains, locus YOR231W, strain MKK1, active compounds read low
[8] = S. cerevisiae deletion strains, locus YPL256C, strain CLN2, active compounds read low

Measured: normalized growth

CCCCOC(=O)c1ccc(O)cc1
inactive: [2] 0.879 | [3] 0.895 | [4] 0.934 | [6] 0.892 | [7] 0.951
active: [1] 0.854 | [5] 0.768 | [8] 0.799

CCOC(=O)c1ccc(O)cc1
inactive: S. cerevisiae deletion strains, locus YAL021C, strain ccr4, active compounds read low 1.03 | S. cerevisiae deletion strains, locus YAL026C, strain drs2, active compounds read low 1.02 | S. cerevisiae deletion strains, locus YAL030W, strain snc1, active compounds read low 1.01 | S. cerevisiae deletion strains, locus YBL061C, strain skt5, active compounds read low 1.01 | S. cerevisiae deletion strains, locus YBR009C, strain hhf1, active compounds read low 0.999 | S. cerevisiae deletion strains, locus YBR023C, strain chs3, active compounds read low 1.01 | S. cerevisiae deletion strains, locus YBR171W, strain sec66, active compounds read low 1.01 | S. cerevisiae deletion strains, locus YBR231C, strain swc5, active compounds read low 1.02 | S. cerevisiae deletion strains, locus YBR279W, strain paf1, active compounds read low 1.02 | S. cerevisiae deletion strains, locus YCL011C, strain gbp2, active compounds read low 1 | S. cerevisiae deletion strains, locus YCL016C, strain dcc1, active compounds read low 1 | S. cerevisiae deletion strains, locus YCL061C, strain MRC1, active compounds read low 1.01 | S. cerevisiae deletion strains, locus YCL069W, strain vba3, active compounds read low 1.01 | S. cerevisiae deletion strains, locus YCR088W, strain abp1, active compounds read low 1.01 | S. cerevisiae deletion strains, locus YDL005C, strain med2, active compounds read low 1.02 | S. cerevisiae deletion strains, locus YDL040C, strain nat1, active compounds read low 1.01 | S. cerevisiae deletion strains, locus YDR001C, strain nth1, active compounds read low 1.01 | S. cerevisiae deletion strains, locus YDR069C, strain doa4, active compounds read low 1.02 | S. cerevisiae deletion strains, locus YDR137W, strain rgp1, active compounds read low 1.03 | S. cerevisiae deletion strains, locus YDR159W, strain sac3, active compounds read low 0.994 | S. cerevisiae deletion strains, locus YDR195W, strain ref2 1.06 | S. cerevisiae deletion strains, locus YDR297W, strain sur2, active compounds read low 1.02 | S. cerevisiae deletion strains, locus YDR334W, strain swr1, active compounds read low 1.02 | S. cerevisiae deletion strains, locus YDR335W, strain msn5, active compounds read low 1.01 | S. cerevisiae deletion strains, locus YDR392W, strain spt3, active compounds read low 0.941 | S. cerevisiae deletion strains, locus YEL003W, strain gim4, active compounds read low 1.02 | S. cerevisiae deletion strains, locus YEL037C, strain rad23, active compounds read low 1.02 | S. cerevisiae deletion strains, locus YEL061C, strain CIN8 (second series), active compounds read low 1.01 | S. cerevisiae deletion strains, locus YER015W, strain faa2, active compounds read low 1.02 | S. cerevisiae deletion strains, locus YER016W, strain bim1, active compounds read low 1 | S. cerevisiae deletion strains, locus YER111C, strain swi4, active compounds read low 1.01 | S. cerevisiae deletion strains, locus YER155C, strain BEM2 (second series), active compounds read low 0.975 | S. cerevisiae deletion strains, locus YFR010W, strain ubp6, active compounds read low 1.01 | S. cerevisiae deletion strains, locus YGL167C, strain pmr1, active compounds read low 1.01 | S. cerevisiae deletion strains, locus YGL173C, strain kem1, active compounds read low 1.02 | S. cerevisiae deletion strains, locus YGL227W, strain vid30, active compounds read low 1.01 | S. cerevisiae deletion strains, locus YGL240W, strain doc1, active compounds read low 0.985 | S. cerevisiae deletion strains, locus YGL253W, strain hxk2, active compounds read low 1.01 | S. cerevisiae deletion strains, locus YHR013C, strain ard1, active compounds read low 1.05 | S. cerevisiae deletion strains, locus YHR027C, strain rpn1, active compounds read low 1.01 | [1] 1.02 | [2] 1.01 | S. cerevisiae deletion strains, locus YHR142W, strain chs7, active compounds read low 1.01 | S. cerevisiae deletion strains, locus YJL092W, strain hpr5, active compounds read low 1.02 | S. cerevisiae deletion strains, locus YJL095W, strain BCK1 (second series), active compounds read low 1 | [3] 1.01 | S. cerevisiae deletion strains, locus YJL115W, strain asf1, active compounds read low 1.03 | S. cerevisiae deletion strains, locus YJL129C, strain trk1, active compounds read low 1.03 | S. cerevisiae deletion strains, locus YJL154C, strain vps35, active compounds read low 1.01 | S. cerevisiae deletion strains, locus YJL164C, strain tpk1, active compounds read low 0.995 | S. cerevisiae deletion strains, locus YJL166W, strain qcr8, active compounds read low 0.997 | S. cerevisiae deletion strains, locus YJL187C, strain SWE1, active compounds read low 1.02 | [4] 0.958 | S. cerevisiae deletion strains, locus YKL160W, strain elf1, active compounds read low 1 | S. cerevisiae deletion strains, locus YKR026C, strain gcn3, active compounds read low 0.995 | S. cerevisiae deletion strains, locus YKR091W, strain srl3, active compounds read low 1.01 | S. cerevisiae deletion strains, locus YLL001W, strain dnm1, active compounds read low 0.989 | S. cerevisiae deletion strains, locus YLL026W, active compounds read low 1.01 | S. cerevisiae deletion strains, locus YLL041C, strain sdh2, active compounds read low 1.01 | S. cerevisiae deletion strains, locus YLR027C, strain aat2, active compounds read low 1 | [5] 0.966 | S. cerevisiae deletion strains, locus YLR221C, strain rsa3, active compounds read low 0.999 | S. cerevisiae deletion strains, locus YLR258W, strain gsy2, active compounds read low 1.01 | S. cerevisiae deletion strains, locus YLR262C, strain YPT6 (second series), active compounds read low 1.03 | S. cerevisiae deletion strains, locus YLR320W, strain mms22, active compounds read low 0.992 | S. cerevisiae deletion strains, locus YLR342W, strain FKS1, active compounds read low 1.02 | S. cerevisiae deletion strains, locus YLR357W, strain rsc2, active compounds read low 1.03 | S. cerevisiae deletion strains, locus YLR370C, strain arc18, active compounds read low 1.01 | S. cerevisiae deletion strains, locus YLR384C, strain iki3, active compounds read low 1.02 | S. cerevisiae deletion strains, locus YML120C, strain ndi1, active compounds read low 0.998 | S. cerevisiae deletion strains, locus YMR058W, strain fet3, active compounds read low 1.02 | S. cerevisiae deletion strains, locus YMR125W, strain sto1, active compounds read low 1.03 | S. cerevisiae deletion strains, locus YMR129W, active compounds read low 1.02 | S. cerevisiae deletion strains, locus YMR205C, strain PFK2, active compounds read low 1.02 | S. cerevisiae deletion strains, locus YMR231W, strain pep5, active compounds read low 1.02 | S. cerevisiae deletion strains, locus YNL071W, strain lat1, active compounds read low 1.01 | [6] 0.962 | S. cerevisiae deletion strains, locus YNL209W, strain ssb2, active compounds read low 1.02 | S. cerevisiae deletion strains, locus YNL248C, strain rpa49, active compounds read low 1.02 | S. cerevisiae deletion strains, locus YNL322C, strain KRE1 (second series), active compounds read low 1.01 | S. cerevisiae deletion strains, locus YNR049C, strain mso1, active compounds read low 1.01 | S. cerevisiae deletion strains, locus YOR001W, strain rrp6, active compounds read low 1.01 | S. cerevisiae deletion strains, locus YOR070C, strain gyp1, active compounds read low 1.01 | S. cerevisiae deletion strains, locus YOR080W, strain dia2, active compounds read low 1.02 | S. cerevisiae deletion strains, locus YOR083W, strain WHI5, active compounds read low 1 | S. cerevisiae deletion strains, locus YOR106W, strain vam3, active compounds read low 1.02 | [7] 1 | S. cerevisiae deletion strains, locus YOR265W, strain rbl2, active compounds read low 1.01 | S. cerevisiae deletion strains, locus YOR270C, strain vph1, active compounds read low 0.988 | S. cerevisiae deletion strains, locus YOR290C, strain snf2, active compounds read low 0.975 | S. cerevisiae deletion strains, locus YPL051W, strain arl3, active compounds read low 0.998 | S. cerevisiae deletion strains, locus YPL078C, strain atp4, active compounds read low 1 | S. cerevisiae deletion strains, locus YPL106C, strain sse1, active compounds read low 1 | S. cerevisiae deletion strains, locus YPL240C, strain hsp82, active compounds read low 1.01 | [8] 1.01

Nc1cc2c(cc1Cl)C(=O)NC2=O
inactive: S. cerevisiae deletion strains, locus YAL013W, strain DEP1, active compounds read low 0.995 | S. cerevisiae deletion strains, locus YBR229C, strain ROT2, active compounds read low 0.999 | S. cerevisiae deletion strains, locus YDL101C, strain DUN1, active compounds read low 1.02 | S. cerevisiae deletion strains, locus YDL134C, strain PPH21, active compounds read low 1.02 | S. cerevisiae deletion strains, locus YDR150W, strain NUM1, active compounds read low 0.929 | S. cerevisiae deletion strains, locus YEL061C, strain CIN8, active compounds read low 1.01 | S. cerevisiae deletion strains, locus YGR078C, strain PAC10, active compounds read low 1 | [1] 1.04 | S. cerevisiae deletion strains, locus YHR087W, strain rtc3, active compounds read low 0.988 | S. cerevisiae deletion strains, locus YJR043C, strain POL32, active compounds read low 1.01 | S. cerevisiae deletion strains, locus YJR075W, strain HOC1, active compounds read low 0.996 | S. cerevisiae deletion strains, locus YLR039C, strain RIC1, active compounds read low 0.994 | S. cerevisiae deletion strains, locus YLR058C, strain SHM2 (second series), active compounds read low 1 | S. cerevisiae deletion strains, locus YLR085C, strain ARP6, active compounds read low 0.98 | S. cerevisiae deletion strains, locus YLR262C, strain YPT6, active compounds read low 1 | S. cerevisiae deletion strains, locus YML094W, strain GIM5, active compounds read low 0.985 | S. cerevisiae deletion strains, locus YMR219W, strain ESC1, active compounds read low 1.01 | S. cerevisiae deletion strains, locus YMR263W, strain SAP30, active compounds read low 0.984 | S. cerevisiae deletion strains, locus YNL153C, strain GIM3, active compounds read low 1 | S. cerevisiae deletion strains, locus YNL298W, strain CLA4 (second series), active compounds read low 1.03 | S. cerevisiae deletion strains, locus YNL322C, strain KRE1, active compounds read low 0.999 | S. cerevisiae deletion strains, locus YNR030W, strain Alg12, active compounds read low 0.985 | S. cerevisiae deletion strains, locus YOL006C, strain TOP1, active compounds read low 1.02 | S. cerevisiae deletion strains, locus YPL055C, strain LGE1, active compounds read low 0.851 | S. cerevisiae deletion strains, locus YPL241C, strain CIN2, active compounds read low 0.985 | S. cerevisiae deletion strains, locus YPR135W, strain CTF4, active compounds read low 1.02 | S. cerevisiae strains, strain wild type, active compounds read low 1.02
